Data taken from article PMC7862700, “An all-to-all approach to the identification of sequence-specific readers for epigenetic DNA modifications on cytosine”.

What was measured:
Test in all cases: DAPPL (digital affinity profiling via proximity ligation, sequencing); 10 mM Tris-HCl pH 7.5, 50 mM NaCl, 1 mM DTT, 4% glycerol, room temperature, 30 min; GST-TFs on glutathione beads, 16-mer random dsDNA library, 0.1% formaldehyde crosslink after washing; high values mean tight binding
FEV = molecular target: T1, FEV (Homo sapiens, UniProt Q99581 1-238); conditions: protein: recombinant; tags: N-terminal GST; dsDNA, one strand shown
T1 sequence: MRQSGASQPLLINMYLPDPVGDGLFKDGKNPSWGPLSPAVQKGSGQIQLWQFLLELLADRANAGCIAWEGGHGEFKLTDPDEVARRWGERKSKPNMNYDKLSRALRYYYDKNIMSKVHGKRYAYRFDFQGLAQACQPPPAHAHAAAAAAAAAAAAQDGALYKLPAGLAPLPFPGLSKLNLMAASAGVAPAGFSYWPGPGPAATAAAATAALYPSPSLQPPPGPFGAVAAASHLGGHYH
Procedure, shortened: (§1)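 Binding signal is given per hexamer as its read frequency for a factor divided by its frequency in the tag-only sample. GST-fused human transcription factors were expressed in yeast, captured on glutathione beads, barcoded with DNA and pooled with that sample, then incubated with 200 nmole of a 16-mer random double-stranded DNA library in Tris/NaCl/DTT/glycerol buffer for 30 min at room temperature. The pools were then washed, crosslinked, proximity-ligated, amplified by PCR and sequenced on an Illumina NextSeq500.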

ETV5 = ETV5 (Homo sapiens, UniProt P41161 1-510); conditions: protein: recombinant; tags: N-terminal GST; dsDNA, one strand shown
Procedure, shortened: as §1

HSF1 = HSF1 (Homo sapiens, UniProt Q00613 1-529); conditions: protein: recombinant; tags: N-terminal GST; chain copies: 3; dsDNA, one strand shown
Procedure, shortened: as §1

SPIC = molecular target: T2, SPIC (Homo sapiens, UniProt Q8N5J4 1-248); conditions: protein: recombinant; tags: N-terminal GST; dsDNA, one strand shown
T2 sequence: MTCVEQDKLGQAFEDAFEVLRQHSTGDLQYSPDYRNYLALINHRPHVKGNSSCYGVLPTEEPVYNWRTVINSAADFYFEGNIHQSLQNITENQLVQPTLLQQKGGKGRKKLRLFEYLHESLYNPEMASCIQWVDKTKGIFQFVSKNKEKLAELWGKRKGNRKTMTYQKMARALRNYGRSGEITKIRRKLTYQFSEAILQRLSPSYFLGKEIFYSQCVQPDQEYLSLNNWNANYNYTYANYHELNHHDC
Procedure, shortened: as §1

ELF4 = ELF4 (Homo sapiens, UniProt Q99607 1-663); conditions: protein: recombinant; tags: N-terminal GST; dsDNA, one strand shown
Procedure, shortened: as §1

ELK4 = molecular target: T3, ELK4 (Homo sapiens, UniProt P28324-2 1-405); conditions: protein: recombinant; tags: N-terminal GST; dsDNA, one strand shown
T3 sequence: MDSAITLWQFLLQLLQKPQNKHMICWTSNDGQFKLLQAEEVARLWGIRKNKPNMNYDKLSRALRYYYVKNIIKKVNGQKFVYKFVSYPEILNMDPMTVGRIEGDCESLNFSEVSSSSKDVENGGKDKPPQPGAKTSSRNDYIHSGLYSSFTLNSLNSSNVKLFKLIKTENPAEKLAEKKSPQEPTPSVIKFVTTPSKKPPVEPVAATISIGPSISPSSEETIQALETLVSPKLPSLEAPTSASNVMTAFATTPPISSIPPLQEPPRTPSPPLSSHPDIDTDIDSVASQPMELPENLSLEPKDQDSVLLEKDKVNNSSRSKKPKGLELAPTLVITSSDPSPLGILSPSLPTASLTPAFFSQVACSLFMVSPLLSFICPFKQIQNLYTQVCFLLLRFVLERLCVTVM
Procedure, shortened: as §1

ETV2 = molecular target: T4, ETV2 (Homo sapiens, UniProt O00321 1-342); conditions: protein: recombinant; tags: N-terminal GST; dsDNA, one strand shown
T4 sequence: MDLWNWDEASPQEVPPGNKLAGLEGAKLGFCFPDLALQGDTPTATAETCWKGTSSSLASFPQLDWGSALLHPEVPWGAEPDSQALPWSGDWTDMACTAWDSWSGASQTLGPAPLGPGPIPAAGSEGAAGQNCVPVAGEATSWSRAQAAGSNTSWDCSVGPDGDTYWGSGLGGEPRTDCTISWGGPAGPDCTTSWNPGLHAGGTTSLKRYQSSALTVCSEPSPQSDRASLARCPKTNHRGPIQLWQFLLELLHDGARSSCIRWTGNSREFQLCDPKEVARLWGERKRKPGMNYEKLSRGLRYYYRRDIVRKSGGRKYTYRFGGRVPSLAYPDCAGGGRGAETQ
Procedure, shortened: as §1

ELF3 = molecular target: T5, ELF3 (Homo sapiens, UniProt P78545 1-371); conditions: protein: recombinant; tags: N-terminal GST; dsDNA, one strand shown
T5 sequence: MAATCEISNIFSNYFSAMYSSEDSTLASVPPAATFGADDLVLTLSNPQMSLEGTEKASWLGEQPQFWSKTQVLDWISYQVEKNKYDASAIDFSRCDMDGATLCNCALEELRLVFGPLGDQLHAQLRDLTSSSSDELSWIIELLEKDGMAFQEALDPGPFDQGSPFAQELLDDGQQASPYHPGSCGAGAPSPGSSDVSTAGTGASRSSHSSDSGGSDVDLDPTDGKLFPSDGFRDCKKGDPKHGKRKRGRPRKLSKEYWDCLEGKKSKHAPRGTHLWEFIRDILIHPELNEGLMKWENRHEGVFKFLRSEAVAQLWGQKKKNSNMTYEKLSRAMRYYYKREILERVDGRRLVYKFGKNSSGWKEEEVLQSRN
Procedure, shortened: as §1

CRX = CRX (Homo sapiens, UniProt O43186 1-299); conditions: protein: recombinant; tags: N-terminal GST; dsDNA, one strand shown
Procedure, shortened: as §1

ETV1 = ETV1 (Homo sapiens, UniProt P50549 1-477); conditions: protein: recombinant; tags: N-terminal GST; dsDNA, one strand shown
Procedure, shortened: as §1

ETV1, sequence (P50549 whole entry): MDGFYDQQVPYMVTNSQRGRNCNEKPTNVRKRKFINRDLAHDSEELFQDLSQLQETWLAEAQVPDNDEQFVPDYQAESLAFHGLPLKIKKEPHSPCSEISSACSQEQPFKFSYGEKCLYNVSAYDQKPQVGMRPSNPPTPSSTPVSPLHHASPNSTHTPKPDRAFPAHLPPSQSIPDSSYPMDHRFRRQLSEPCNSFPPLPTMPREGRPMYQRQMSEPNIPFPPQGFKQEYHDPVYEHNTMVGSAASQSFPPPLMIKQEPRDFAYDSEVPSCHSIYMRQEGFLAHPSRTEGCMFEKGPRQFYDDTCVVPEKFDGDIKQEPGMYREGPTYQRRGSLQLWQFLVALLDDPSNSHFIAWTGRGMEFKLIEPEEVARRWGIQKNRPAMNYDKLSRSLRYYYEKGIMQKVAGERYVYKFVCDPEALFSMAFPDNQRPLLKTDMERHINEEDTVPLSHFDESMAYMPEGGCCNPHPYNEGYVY
ELF4, sequence (Q99607 whole entry): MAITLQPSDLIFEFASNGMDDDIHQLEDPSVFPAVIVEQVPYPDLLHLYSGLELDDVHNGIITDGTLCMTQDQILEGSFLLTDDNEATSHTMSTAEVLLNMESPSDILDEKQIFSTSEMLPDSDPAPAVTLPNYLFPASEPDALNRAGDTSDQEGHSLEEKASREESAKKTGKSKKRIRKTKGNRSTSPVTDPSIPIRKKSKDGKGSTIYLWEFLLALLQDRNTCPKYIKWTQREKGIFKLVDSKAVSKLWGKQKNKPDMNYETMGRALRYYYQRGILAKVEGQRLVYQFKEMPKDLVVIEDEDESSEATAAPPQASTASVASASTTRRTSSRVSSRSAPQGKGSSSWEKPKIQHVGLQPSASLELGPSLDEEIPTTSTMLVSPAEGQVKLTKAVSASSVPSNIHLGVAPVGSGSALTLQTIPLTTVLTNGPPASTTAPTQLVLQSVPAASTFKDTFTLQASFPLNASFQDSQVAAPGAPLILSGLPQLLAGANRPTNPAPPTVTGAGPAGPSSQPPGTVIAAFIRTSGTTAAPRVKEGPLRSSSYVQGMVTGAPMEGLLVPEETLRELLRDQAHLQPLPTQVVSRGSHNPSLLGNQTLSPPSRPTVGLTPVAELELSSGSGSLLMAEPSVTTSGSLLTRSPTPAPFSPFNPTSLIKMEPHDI
CRX, sequence (O43186 whole entry): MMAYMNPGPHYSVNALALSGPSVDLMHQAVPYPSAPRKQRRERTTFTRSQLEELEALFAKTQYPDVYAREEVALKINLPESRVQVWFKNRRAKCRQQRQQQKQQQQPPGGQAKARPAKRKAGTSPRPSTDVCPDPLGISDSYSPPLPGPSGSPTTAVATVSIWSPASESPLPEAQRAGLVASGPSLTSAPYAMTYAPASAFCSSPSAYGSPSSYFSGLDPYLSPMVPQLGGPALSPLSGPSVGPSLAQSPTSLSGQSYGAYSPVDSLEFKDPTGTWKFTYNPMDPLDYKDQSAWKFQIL
HSF1, sequence (Q00613 whole entry): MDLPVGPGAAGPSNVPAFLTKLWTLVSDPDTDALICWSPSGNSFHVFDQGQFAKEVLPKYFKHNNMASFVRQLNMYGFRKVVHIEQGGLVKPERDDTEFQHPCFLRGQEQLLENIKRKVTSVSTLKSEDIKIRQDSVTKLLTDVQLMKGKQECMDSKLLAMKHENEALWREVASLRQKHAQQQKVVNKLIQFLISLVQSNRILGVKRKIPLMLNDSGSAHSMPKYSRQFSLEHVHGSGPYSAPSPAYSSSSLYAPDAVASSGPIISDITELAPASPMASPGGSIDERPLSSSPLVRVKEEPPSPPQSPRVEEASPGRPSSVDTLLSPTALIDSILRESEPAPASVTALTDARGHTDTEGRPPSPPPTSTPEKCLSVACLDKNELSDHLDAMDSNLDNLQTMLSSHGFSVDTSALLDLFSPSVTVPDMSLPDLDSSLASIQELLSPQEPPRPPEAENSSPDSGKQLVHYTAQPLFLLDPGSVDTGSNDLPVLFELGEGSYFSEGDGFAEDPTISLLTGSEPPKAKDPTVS
ETV5, sequence (P41161 whole entry): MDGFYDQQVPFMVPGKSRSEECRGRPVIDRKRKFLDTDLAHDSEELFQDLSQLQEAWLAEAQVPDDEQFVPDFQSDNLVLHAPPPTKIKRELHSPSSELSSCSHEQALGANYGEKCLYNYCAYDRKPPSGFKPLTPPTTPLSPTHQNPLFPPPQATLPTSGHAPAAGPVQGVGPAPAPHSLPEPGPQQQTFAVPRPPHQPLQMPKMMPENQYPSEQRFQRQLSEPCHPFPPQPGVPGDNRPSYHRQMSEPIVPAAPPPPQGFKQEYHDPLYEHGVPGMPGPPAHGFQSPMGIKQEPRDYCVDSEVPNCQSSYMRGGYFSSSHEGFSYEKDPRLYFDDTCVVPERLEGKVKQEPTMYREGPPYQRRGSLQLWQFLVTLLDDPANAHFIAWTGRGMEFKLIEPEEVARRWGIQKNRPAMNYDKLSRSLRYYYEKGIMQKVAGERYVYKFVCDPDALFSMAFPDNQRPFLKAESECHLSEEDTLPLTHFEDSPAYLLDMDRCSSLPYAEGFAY

Sequence | binding signal (FEV) | binding signal (ETV5) | binding signal (HSF1) | binding signal (SPIC) | binding signal (ELF4) | binding signal (ELK4) | binding signal (ETV2) | binding signal (ELF3) | binding signal (CRX) | binding signal (ETV1)
TTTCAA | 1.34 fold enrichment (6-mer frequency, TF over GST control) | 1.29 fold enrichment (6-mer frequency, TF over GST control) | 1.23 fold enrichment (6-mer frequency, TF over GST control) | 1.33 fold enrichment (6-mer frequency, TF over GST control) | 1.34 fold enrichment (6-mer frequency, TF over GST control) | 1.29 fold enrichment (6-mer frequency, TF over GST control) | 1.32 fold enrichment (6-mer frequency, TF over GST control) | 1.33 fold enrichment (6-mer frequency, TF over GST control) | 1.34 fold enrichment (6-mer frequency, TF over GST control) | 1.33 fold enrichment (6-mer frequency, TF over GST control)
TATACC | 1.23 fold enrichment (6-mer frequency, TF over GST control) | 1.09 fold enrichment (6-mer frequency, TF over GST control) | 1.1 fold enrichment (6-mer frequency, TF over GST control) | 1.14 fold enrichment (6-mer frequency, TF over GST control) | 1.21 fold enrichment (6-mer frequency, TF over GST control) | 1.22 fold enrichment (6-mer frequency, TF over GST control) | 1.15 fold enrichment (6-mer frequency, TF over GST control) | 1.12 fold enrichment (6-mer frequency, TF over GST control) | 1.26 fold enrichment (6-mer frequency, TF over GST control) | 1.31 fold enrichment (6-mer frequency, TF over GST control)
CCTAAC | 1.38 fold enrichment (6-mer frequency, TF over GST control) | 1.42 fold enrichment (6-mer frequency, TF over GST control) | 1.19 fold enrichment (6-mer frequency, TF over GST control) | 1.49 fold enrichment (6-mer frequency, TF over GST control) | 1.53 fold enrichment (6-mer frequency, TF over GST control) | 1.36 fold enrichment (6-mer frequency, TF over GST control) | 1.41 fold enrichment (6-mer frequency, TF over GST control) | 1.51 fold enrichment (6-mer frequency, TF over GST control) | 1.25 fold enrichment (6-mer frequency, TF over GST control) | 1.35 fold enrichment (6-mer frequency, TF over GST control)
GTATAA | 1.01 fold enrichment (6-mer frequency, TF over GST control) | 1.1 fold enrichment (6-mer frequency, TF over GST control) | 1.16 fold enrichment (6-mer frequency, TF over GST control) | 1.07 fold enrichment (6-mer frequency, TF over GST control) | 1.05 fold enrichment (6-mer frequency, TF over GST control) | 1.08 fold enrichment (6-mer frequency, TF over GST control) | 1.18 fold enrichment (6-mer frequency, TF over GST control) | 1.14 fold enrichment (6-mer frequency, TF over GST control) | 1.41 fold enrichment (6-mer frequency, TF over GST control) | 1.14 fold enrichment (6-mer frequency, TF over GST control)
AAAGAA | 1.23 fold enrichment (6-mer frequency, TF over GST control) | 1.22 fold enrichment (6-mer frequency, TF over GST control) | 1.99 fold enrichment (6-mer frequency, TF over GST control) | 1.17 fold enrichment (6-mer frequency, TF over GST control) | 1.29 fold enrichment (6-mer frequency, TF over GST control) | 1.32 fold enrichment (6-mer frequency, TF over GST control) | 1.25 fold enrichment (6-mer frequency, TF over GST control) | 1.29 fold enrichment (6-mer frequency, TF over GST control) | 1.48 fold enrichment (6-mer frequency, TF over GST control) | 1.29 fold enrichment (6-mer frequency, TF over GST control)
ATCTTT | 1.19 fold enrichment (6-mer frequency, TF over GST control) | 1.16 fold enrichment (6-mer frequency, TF over GST control) | 1.58 fold enrichment (6-mer frequency, TF over GST control) | 1.35 fold enrichment (6-mer frequency, TF over GST control) | 1.22 fold enrichment (6-mer frequency, TF over GST control) | 1.29 fold enrichment (6-mer frequency, TF over GST control) | 1.15 fold enrichment (6-mer frequency, TF over GST control) | 1.17 fold enrichment (6-mer frequency, TF over GST control) | 1.76 fold enrichment (6-mer frequency, TF over GST control) | 1.24 fold enrichment (6-mer frequency, TF over GST control)
CTCAAA | 1.28 fold enrichment (6-mer frequency, TF over GST control) | 1.18 fold enrichment (6-mer frequency, TF over GST control) | 1.24 fold enrichment (6-mer frequency, TF over GST control) | 1.2 fold enrichment (6-mer frequency, TF over GST control) | 1.18 fold enrichment (6-mer frequency, TF over GST control) | 1.2 fold enrichment (6-mer frequency, TF over GST control) | 1.16 fold enrichment (6-mer frequency, TF over GST control) | 1.32 fold enrichment (6-mer frequency, TF over GST control) | 1.25 fold enrichment (6-mer frequency, TF over GST control) | 1.2 fold enrichment (6-mer frequency, TF over GST control)
